Shown are actives, neighbours in structure and some others; about 3.5% of the full set was active somewhere.
GPR151 ag: activators of human GPR151; PathHunter beta-arrestin GPR151 cells, luminescence; activation, % at 11.2 µM; 1% of 650,000 active; in the data active = activation above about 4.9%;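 also: 0% = median of compound wells and 100% = cells with positive control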
Target sequence (Q8TDV0 whole entry, looked up): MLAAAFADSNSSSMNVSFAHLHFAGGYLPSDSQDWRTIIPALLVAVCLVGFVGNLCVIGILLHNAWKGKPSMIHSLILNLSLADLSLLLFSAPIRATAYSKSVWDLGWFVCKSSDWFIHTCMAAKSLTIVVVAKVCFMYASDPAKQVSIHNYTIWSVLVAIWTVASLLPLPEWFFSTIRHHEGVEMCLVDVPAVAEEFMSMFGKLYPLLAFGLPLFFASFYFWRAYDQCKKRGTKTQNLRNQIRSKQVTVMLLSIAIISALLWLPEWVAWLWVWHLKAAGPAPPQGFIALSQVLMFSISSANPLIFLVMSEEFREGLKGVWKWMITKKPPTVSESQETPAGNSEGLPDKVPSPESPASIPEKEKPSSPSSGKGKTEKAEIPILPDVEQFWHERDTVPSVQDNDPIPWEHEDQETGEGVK
TEAD-YAP block: TEAD-YAP interaction inhibition; HEK-TIYL cells, TEAD-Gal4/YAP UAS-luciferase luminescence; inhibition, % at 9.12 µM; 1.4% of 640,000 active; AID 1259422; in the data active = inhibition above about 32%;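 also: 0% = median of test compound wells and 100% = reference inhibitor wells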
MITF primary: blocks human microphthalmia-associated transcription factor | O75030 | 0.91% of 650,000 active | AlphaScreen MITF homodimerization, bead proximity signal | AID 1259374 | inhibition, % at 2.6 µM; in the data active = inhibition above about 50%;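 also: 0% = vehicle wells with protein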
FBW7 act: activators of human E3 ligase FBW7. Q969H0. AlphaScreen FBW7–phospho-cyclin E peptide binding, activator screen. normalized activity (activation), % at 26.1 µM. 0.13% of 650,000 active; in the data active = normalized activity above about 1.9%;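 also: purified mutant Fbw7 with reduced substrate affinity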
The depositor's hits bear a star; ! = not confirmed by another sample.

SMILES	GPR151 ag	TEAD-YAP block	MITF primary	FBW7 act
CN(C)c1ccc(-c2nc3ccccc3n2C)cc1	-8	93*	28	0
CC1Cc2ccccc2N1S(=O)(=O)c1nnc(NC(=O)c2ccccc2)s1 (stereo not drawn)	0	6	4	0
COc1ccc(NC(=O)C2CC(=O)N(CCc3ccc(OC)c(OC)c3)C(=Nc3cccc(Cl)c3)S2)cc1 (stereo not drawn)	-1	1	-6	0
CCCCC(=O)Nc1cccc2c(NC(=O)CCCC)cccc12	2	-2	11	0
Cn1ccc(C(=O)NCC2Cc3cc(-c4cnccn4)cc(Cl)c3O2)n1 (stereo not drawn)	1	-1	18	0
COc1ccc(Cc2nnc(SCC(=O)Nc3ccccc3)o2)cc1	0	2	12	0
Cc1onc(-c2ccccc2Cl)c1-c1nc(-c2cccnc2)no1	-2	58*	4	0
CC(C)Cc1nc2sc3c(c2c(=O)o1)CCCCC3	1	3	2	0
O=C(Cc1ccccc1)Nc1cnn(-c2ccnc(Nc3ccc(N4CCOCC4)cc3)c2)c1	0	-12	-5	0
CCN1C(=O)N(CC)C2C1NC(=O)N2CC (stereo not drawn)	-1	0	-16	0
CCCNc1nc(-c2cccc(N)c2)nc2c1ncn2-c1ccsc1	0	53*	19	0
Fc1ccc(-n2ncc3c(Oc4ccc(Cl)cc4)ncnc32)cc1	0	42*	8	0
COc1ccc(C)cc1NC(=O)NCc1cc(C)n(C)n1	1	35*	0	0
COc1ccc(N2C(=O)CCC(C(=O)Nc3cccc(C)n3)C2c2ccc(F)cc2)cc1 (stereo not drawn)	-1	14	9	0
Cc1cc2c(n1-c1ccc(C(=O)NCCCN3CCOCC3)cc1)CCCC2	1	11	3	0
COc1ccc(NC(=O)C(Cc2c[nH]c3ccccc23)NC(=O)c2ccccc2)cc1 (stereo not drawn)	0	62*	5	0
COc1ccccc1OCc1nc2ccc(-c3cn[nH]c3C)cc2c(=O)[nH]1	-1	38*	10	0
CCN1CCN(CCCOc2ccc(Cl)c(Cl)c2)CC1	1	-12	28	0
COc1ccc(CCNc2nc(-c3ccc(OC)nc3)nc3nc[nH]c23)cc1	0	20	15	0
C=C(C)C(=O)Nc1sc(C)c(-c2ccccc2)c1C(N)=O	1	-15	12	0
CCOC(=O)N1CCN(C(=O)C(C)N(c2ccc(C)cc2)S(C)(=O)=O)CC1 (stereo not drawn)	4	0	-8	0
CCOC(=O)c1cnn(-c2cc(C)c3cc(C)cc(C)c3n2)c1N	-1	0	-10	0
CC(C)N(CCNc1nc(Nc2ccc3ncccc3c2)nc2c1ncn2-c1ccsc1)C(C)C	-2	44*	10	0
COC(=O)c1sc(N2C(=O)C(=O)/C(=C(/O)c3ccc(Cl)cc3)C2c2ccc(F)cc2)nc1C (stereo not drawn)	0	-1	5	0
Cc1cc(C=C2C(=O)c3ccccc3C2=O)c(C)n1-c1cc(C(=O)O)cc(C(=O)O)c1	1	0	64*	0
SMILES	GPR151 ag	TEAD-YAP block	MITF primary	FBW7 act
COc1ccc(C2CC(C(F)(F)F)n3nc(C(=O)Nc4cc(C(F)(F)F)ccc4Cl)cc3N2)cc1 (stereo not drawn)	2	8	7	0
CCC(=O)NC(c1ccc(OC)c(OC)c1)c1cc([N+](=O)[O-])c2cccnc2c1O (stereo not drawn)	0	2	68*	-1
CN1CCN(Cc2cc(Br)c3cccnc3c2O)CC1	1	45*	89*	-1
O=C1CC(c2cccc(Br)c2)c2c(ccc3ccccc23)N1 (stereo not drawn)	0	51*	5	0
COc1ccc(/C=C/c2nc3ccccc3[nH]2)cc1	-6	88*	1	0
Nc1ccc(-c2nnn(Cc3ccccc3F)n2)cc1	-1	1	-6	0
NC(=O)CSc1nnnn1-c1ccccc1F	-2	12	4	2.4*
COc1cc(/C=C2/NC(=O)NC2=O)c(Br)cc1O	0	10	-2	0
Cc1cc(C(=O)O)ccc1-c1ccc(/C=C(\C#N)C(=O)NCc2ccco2)o1	-1	-37	26	0
CC(C)n1cnc2c(Nc3ccc(N4CCOCC4)cc3)nc(Nc3nc4ccccc4n3C)nc21	0	33*	-3	0
O=C(N/N=C\c1cccc(O)c1)c1ccccn1	-7	74*	-6	0
CCOC(=O)c1cc(CC)sc1NC(=O)c1cc([N+](=O)[O-])ccc1N1CCCCCC1	0	-2	18	0
CCN(CC)C(=O)C1CCCN(c2nc(NCCN3CCOCC3)c3ncn(C(C)C)c3n2)C1 (stereo not drawn)	-1	7	-2	0
Cc1nnc(SCC(=O)N2CCC(c3noc4ccc(F)cc34)CC2)s1	1	37*	-2	0
CN=c1scc(-c2ccccc2F)n1/N=C/c1ccsc1	-8	99*	16	0
CCCC1N=C(c2cccc(OC)c2)CC(c2cc(Br)ccc2O)N1 (stereo not drawn)	2	39*	1	0
CC(=O)Oc1ccc2cc(-c3ccc4c(c3)OCCO4)c(=O)oc2c1	-4	63*	10	0
O=C(NCCc1ccccc1)c1ccc(OC2CCN(C(=O)c3ccco3)CC2)cc1	-1	83*	-13	0
COC(=O)c1ccc2c(=O)n(CC3CCCO3)c(SCC(=O)Nc3ccc(C)c(Cl)c3)nc2c1 (stereo not drawn)	0	-7	-4	3.5*
Cc1ccc(-n2cc(/C=C3/C(=O)NC(=O)N(Cc4ccco4)C3=O)cn2)cc1	1	-17	73*	-1
O=C(NCc1ccccc1Cl)C1CCC(Cn2c(SCC(=O)N3CCCC3)nc3ccccc3c2=O)CC1 (stereo not drawn)	1	6	8	0
CCCOC(=O)C1=C(C)NC2=C(C(=O)CC(c3ccc(OC)c(OC)c3)C2)C1c1ccc(Cl)cc1Cl (stereo not drawn)	-1	4	12	0
CC(C)(C)C(=O)Cn1c(=O)n(CCCS(=O)(=O)C2CCCCC2)c(=O)c2ccccc21	0	-6	5	0
CC(=O)Nc1ccc(Nc2nc(-c3c(C)nc4cc(C)ccn34)cs2)cc1	1	57*	6	0
Cc1cc(Nc2ccccc2C)nc(-n2nc(C)cc2C)n1	-2	70*	18	0
SMILES	GPR151 ag	TEAD-YAP block	MITF primary	FBW7 act
O=C1OC(c2ccc(Cl)c([N+](=O)[O-])c2)=N/C1=C/c1cccc(Cl)c1	-1	-2	1	0
CCCCNC(=O)CSc1nc2ccccc2c(=O)n1CCc1ccccc1	0	-11	11	0
O=C(NCCO)c1cccc(N2CCCC2CO)n1 (stereo not drawn)	-1	4	12	0
Cc1cc(C)n(-c2nnc(C)n2/N=C/c2ccccc2Br)n1	0	9	18	0
CCC(C)NC(=O)CSc1nc2cc3c(cc2cc1C#N)OCO3 (stereo not drawn)	-2	51*	9	0
COc1ccc(CC(=O)Nc2cccc(-c3nnc(-c4ccccc4)o3)c2)cc1OC	5	53*	23	0
OCCN1CCN(C(c2ccccn2)c2ccc3cccnc3c2O)CC1 (stereo not drawn)	0	10	93*	-1
Cc1cccc(N(C)c2ccnc3c(-c4ccc(N)cc4)cnn23)c1	0	56*	18	0
